# Data: the supplement of paper PMC6555819
# System: VDR:RXRa (NR concentration 270 nM, RXRa partner concentration 90 nM)
# Assay: PBM binding z-score (relative to random genomic background probes); higher = stronger binding; sequences stand for … in GC…GCGATTGACAGCGTAGAATGAAGG
# Procedure: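 Protein-binding microarray (Agilent 4x180K custom design, double-stranded 60-nt probes: 5' GC cap, 34-nt variable region, 24-nt constant primer region; full probe sequence given). Purified or IVT nuclear receptor:RXRα heterodimers (3:1 NR:RXRα, mostly 270:90 nM) or homodimers were incubated for 1 h in PBS with 2% milk and no ligand, then detected with Alexa488 antibodies. Fluorescence from o1-orientation probes (~5 replicates averaged) was converted to z-scores against 500 random hg19 background probes. Variable regions are seed direct-repeat (DR0–DR5) sites, all their single-nucleotide variants and half-site ablations.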
row,Sequence,PBM binding z-score
1,TCGAGTAGGTTACGGGTGCATTCAGGGATGAAGA,3.53
2,ATATGTAGGTTAGGGTCATTCAGAAAGTAGGGAA,4.7
3,ATCGAAAGGGCGTGAGGTGAGTATACAGAAAGGC,0.49
4,CATACAGGGTCCGCTAGGCCAGAGTAGGGACGGC,-0.537
5,ATATGTAGGTTAGGGTCTTTCAGAAAGTAGGGAA,0.666
6,GGAACGGGGGCAAGTTGATAGCAGAGTTTGATGG,3.44
7,TCTGCTATGTCAACGATGGTCAGCTAATCTGCTA,-0.405
8,GCATATAGGTAATTCAAGGTGAAAGTCCGATTGT,0.627
9,AGTCATAGTTCACTAGGTAACGTAAGATTCAGCT,1.12
10,GATAGTTGGTCAGTAAAAGGTCACACACCGGTCG,3.94
11,CGAACTAGGTCAGAGCAGGACAGTGAAGGATGAT,0.711
12,TTTCCAAGGTGAAAGGTCGTTGATGCACGCCTTG,3.38
13,TCGAGCAGGTTACGGGGGCATTCAGGGATGAAGA,3.86
14,ATCGAAAGGTCGTGAGGTGTGTATACAGAAAGGC,4.55
15,ATCGAAAGGTCGAAGGTGAGTACACCCACCCGAA,3.97
16,ATCGAATGGTCGAAGGTGAGTATACCCACCCGAA,-0.0843
17,CGTCAAAGTTCAAGGCAACGTAACAGAAAGCAGC,3.3
18,TCGAGTAGGTTACGAGGGCATTCAGGGATGAAGA,2.32
19,CTATGTAGGTTAAGGGGGTCATTTAGTTTGAAAG,7.32
20,CCTACTGGGCCAAAGGACATTGATTCCAATGCTC,-0.439

row,Sequence,PBM binding z-score
1,CGTCCAAGGTAAGAGAGGTCAGTGAATGCCGAGT,4
2,GATACAGAGTCAGCTAGAGGCCAGAGTATGGAAA,-0.601
3,ATATGTAGGTTAAGGTCATTCAGAAAGTAGGGAA,4.69
4,ATATCTAGGTTAGGGTCATTCAGAAAGTAGGGAA,4.41
5,CCTAGTTGGTCAGGAGGTCACATACCGGATATGA,3.57
6,TCGAGTAGGTTACGGGGGGATTCAGGGATGAAGA,3.28
7,TGAATGAAGTTAAAGATCAGGGAACGTGGCGTCG,-0.41
8,CAATCTAGGTCACAGAGGTCAAAGTCCGTGCGTA,8.07
9,ATATGTAGGTTAGGGTCATTTAGAAAGTAGGGAA,4.26
10,TCGAGTAGGATACGGGGGCATTCAGGGATGAAGA,2.49
11,CGACCTAGGTCACCAGGACAGTGAAGAGGTTGGA,2.68
12,CTATGTAGGTTAAGGTGGTCATTCAGTTTGAAAG,2.29
13,CGAACTAGGTCAAAGGACAGTGTAAGGCGACGTA,1.58
14,AATACAGGATCACTAGGCCAGAGTAGGTACGAAT,-0.235
15,CCTTACGGGTCAGGGTTATAGCACGGGTGGTACG,2.26
16,AGTCAAAGTTCAGGACGAGGTAATGTAAAGCACG,3.07
17,CCTACTGGGCGACGAAAGGTCATTGATTCAGTGA,3.36
18,CCGAGTAGGTTACGAGGGGGCATACAGTGCGAAT,4.67
19,CCTACTGGGCCATTCAGAGGTCACTGATCATATG,3.58
20,CCGAGTAGGTTACGAGGGGGCAATCAGTGCGAAT,4.72
